# PMP22 txn: PMP22 gene transcription modulation; S16 Pmp22-F2sN Schwann cells, FLuc/NLuc coincidence luminescence, 24 h; Potency, µM (series often up to 57.5 µM), for the others: at the highest dose activity change, negative = inhibition, usual class: inhibitors; hit rate 2% among 43,000; active = clear falling dose curves in both reporters; inconclusive = both reporters move, but less clearly or upward; inactive = either reporter flat; the % is the NLuc reporter signal
#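 qHTS, 1536-well. Cells seeded, compounds added by pin tool, 24 h 37C. Nano-Glo reagent 1 (lysis/FLuc), 10 min RT, read; Stop&Glo, 10 min RT, read NLuc.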
# p53null 32C kill: p53 null cell cytotoxicity, permissive temperature; hit rate 0.62% among 55,000; AID 903; Potency, µM (doses to about 46.1 µM), for the others: top-dose activity change, negative = cytotoxicity, usual class: cytotoxic; H1299-neo p53 null cells, ATP luminescence, 24 h, 32C;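 note: 0% = DMSO only and -100% = full killing by 100 µM tamoxifen; nearly all actives have a fitted effect of over 55% in size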
#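 AC50 values derive from Hill modelling of qHTS concentration-response data (up to 46 uM) in H1299-neo cells. Cells were treated 24 h at 32C following overnight attachment at 37C; viability was read as cellular ATP.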
# SKOV3 invasion: blocks SKOV3ip1 adhesion and invasion in omental model | SKOV3ip1-GFP adhesion/invasion on 3D omental model, fluorescence | Potency, µM (series often up to 45.8 µM), without a hit: at the top dose activity change, negative = inhibition, usual class: inhibitors | hit rate 0.1% among 46,000 | AID 1963576;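 note: plate controls were DMSO wells for no effect and tomatine positive control wells for full effect; nearly all actives have a fitted effect of over 65% in size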
#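 Primary human omental fibroblast/mesothelial 3D culture pre-formed 48 h. SKOV3ip1-GFP cells added with compounds (0.36-46 umol/L), incubated 2 h RT/16 h 37 C, fixed; GFP cells quantified at 488/509 nm.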
# S16 F2sN tox: toxic to S16 Pmp22-F2sN Schwann cells; S16 Pmp22-F2sN Schwann cells (luciferase reporters placed in the Pmp22 gene) viability, CellTiter-Glo, 24 h; Potency, µM (top dose mostly 57.5 µM), inactives show at the top dose activity change, negative = cytotoxicity, actives largely listed as cytotoxic; hit rate 0.48% among 43,000; AID 1508642; note: nearly all actives have a fitted effect of over 65% in size
#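 Luminescence from CellTiter-Glo, read by CCD camera after a 15 min room-temperature incubation, served as the viability signal. Reporter Schwann cells (S16 Pmp22-F2sN) had been treated with pin-transferred compounds for 24 h at 37C.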
# p53null 39C kill: selectivity test: cytotoxicity in p53 null cells, nonpermissive temperature. H1299 p53-null (neo) cells, 39C, ATPlite viability, 24 h. Potency, µM (titrated, usually from 46.1 µM), inactives show at the top dose activity, negative = cell killing, usual class: cytotoxic. hit rate 0.97% among 55,000;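 note: 0% = DMSO only and -100% = full killing by 100 µM tamoxifen; nearly all actives have a fitted effect of over 50% in size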
#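 Temperature-shift cytotoxicity format: compound titrations on p53-null or A138V-expressing H1299 cells held 24 hr at 39C, cell ATP then measured, AC50 from Hill model.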
# pS6 MEF inh: mTORC1 pathway inhibition measured by phospho-rpS6. hit rate 0.78% among 44,000. Tsc2-/- p53-/- MEF, phospho-rpS6 immunofluorescence/PI, 24 h. Potency, µM (top dose mostly 38.3 µM), without a hit: top-dose activity change, negative = inhibition, most hits filed as inhibitors;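 note: plate controls were DMSO for no effect and rapamycin for full effect; nearly all actives have a fitted effect of over 50% in size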
#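 Plate MEFs (Tsc2-/-, p53-/-, empty vector) in DMEM/10% FBS; after 24 h add compound, incubate 24 h at 37 degree Celsius; fix in PFA/TX-100, block, stain phospho-rpS6 and 10 uM PI; scan at 488 nm; report % positive cells.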
# * hit, by the source's call; i = inactive; ? = inconclusive; · = not tested or not shown. This is a sample that favours compounds with a hit; in the whole collection about 3% have one here. Unless noted, calls come from the whole dose curve; as a rule, active = well fitted curve in the direction sought with a large enough effect; inconclusive = small, poorly fitted or top-dose-only effect, or another doubt; inactive = no such curve, though single readings can be large; an effect the other way counts as inactive or inconclusive. Unless noted, % is set by controls: 0 for no effect and ±100 for the full control effect; potency is the fitted concentration of half-maximal effect.
SMILES,PMP22 txn,p53null 32C kill,SKOV3 invasion,S16 F2sN tox,p53null 39C kill,pS6 MEF inh
Nc1c(C(=O)NCc2ccccc2)nnn1Cc1cccc(Br)c1,3µM*,-2%,i,?,-11%,-22%
O=C(NCCc1ccccc1)c1c[nH]c2ccc(S(=O)(=O)Nc3ccc(F)cc3F)cc2c1=O,-34%,15%,-5%,2%,2%,6%
COc1cc2[nH]c(=O)n(CCCC(=O)N(C)Cc3ccccc3)c(=O)c2cc1OC,2%,3%,9%,-2%,2%,-12%
COc1cc(O)c2c(c1)C1OC1C[C@H](O)[C@H](O)C(=O)C=CC[C@H](C)OC2=O (some centres not stated),·,·,-27%,·,·,·
CC(C)c1noc(N2CCC(COc3ccc(-c4ccc(S(C)(=O)=O)cc4)nc3)CC2)n1,·,·,-12%,·,·,·
Cc1cccc(OC(=O)c2cc(-c3ccc4c(c3)OCCO4)on2)c1C,-14%,16µM*,i,3%,32µM*,3%
O=C(CCS(=O)(=O)c1cc(Br)cc2c1N(C(=O)C1CC1)CC2)N1CCN(c2ccc(F)cc2)CC1,?,8%,16%,-25%,-9%,-12%
CC(C)(C)c1ccc(/C=C/C(=O)Nc2ccc(S(N)(=O)=O)cc2)cc1,?,25µM*,-14%,?,?,-19%
O=C(CSc1nnc(-c2ccccc2Cl)o1)Nc1ccc2c(c1)OCCO2,·,-7%,·,·,-8%,·
COc1ccc2nc(NC(=O)c3nc(S(=O)(=O)Cc4ccccc4)ncc3Cl)sc2c1,3µM*,-26%,?,5.6µM*,?,9.3µM*
O=C(/C(C=Nc1ccc(F)cc1)=C(/O)c1ccco1)C(F)(F)F,·,7.9µM*,·,·,?,·
CCN1CCN(c2ccc(Nc3cc(N(C)C(=O)Nc4c(Cl)c(OC)cc(OC)c4Cl)ncn3)cc2)CC1,·,·,2%,·,·,·
COc1cc([C@H]2Oc3cc([C@H]4Oc5cc(O)cc(O)c5C(=O)[C@H]4O)ccc3O[C@H]2CO)ccc1O,·,·,16%,·,·,·
Cc1ccc2occ(CC(=O)Nc3ccc(Cl)c(C(F)(F)F)c3)c2c1,?,25%,-7%,?,16µM*,12µM*
COc1ccc(NS(=O)(=O)c2ccc(N3CCCCS3(=O)=O)cc2)cc1Cl,7.3µM*,4%,11%,?,6%,-10%
COC(=O)c1ccc(NC(=O)CC2Nc3cc(C)c(C)cc3NC2=O)cc1 (configuration not stated),-16%,-7%,4.5µM*,2%,2%,-8%
Cc1ccccc1OC(=O)c1cc(-c2ccc3c(c2)OCCO3)on1,3%,?,5%,-1%,?,2%
Cc1c(C(=O)OCc2ccccc2)[nH]c2c1C(=O)CC(c1ccc(Cl)cc1)C2 (configuration not stated),?,-4%,i,-27%,-2%,?
Cc1nnc(NC(=O)c2nc(S(=O)(=O)Cc3ccccc3)ncc2Cl)s1,13µM*,?,?,5µM*,?,?
COc1ccccc1NC(=O)c1c(NCc2ccc(OC)c(OC)c2OC)sc2c1CCCC2,5µM*,35%,13%,?,27%,-10%
C[C@@H](Oc1ccc2[nH]nc(C=Cc3cnn(CCO)c3)c2c1)c1c(Cl)cncc1Cl,·,·,3%,·,·,·
COc1cc(C2CC(=O)c3c([nH]c(C(=O)OCc4ccc(C)cc4)c3C)C2)cc(OC)c1OC (configuration not stated),?,9%,i,-3%,?,-2%
CCc1ccc(C(=O)c2cnc3ccc(F)cc3c2S(=O)(=O)c2ccccc2)cc1,?,26%,-10%,-30%,78%,12µM*
c1ccc(CSc2ccc(-c3ccco3)nn2)cc1,·,11µM*,·,·,?,·
COc1ccc(Cl)cc1NS(=O)(=O)c1cc(-c2cc(C)no2)ccc1C,-9%,-5%,-22%,-19%,-20%,-24%
SMILES,PMP22 txn,p53null 32C kill,SKOV3 invasion,S16 F2sN tox,p53null 39C kill,pS6 MEF inh
CC(C)(C)c1ccc(C(=O)Nc2nnc3n2CCS3)cc1,?,10µM*,i,-22%,?,?
Cc1nc(Nc2n[nH]c3c2CN(C(=O)N[C@H](CN(C)C)c2ccccc2)C3(C)C)c2sccc2n1,·,·,30%,·,·,·
COc1ccc(C(=O)Nc2c(C(=O)c3ccc(F)cc3)oc3ccccc23)cc1,10µM*,2%,i,-1%,?,1%
NC(=O)C1CCN(C(=O)c2ccc(NC(=O)c3nsc4ccccc34)cc2)CC1,?,2.5µM*,-2%,?,2.8µM*,-10%
Cc1cccc(C)c1OCC(=O)Nc1c(C(=O)c2ccccc2)oc2ccccc12,-22%,1%,10µM*,6%,-19%,-9%
COc1ccc(CCN2CCC(CNC(=O)c3cnn(-c4cccc(Cl)c4)c3C3CCN(C(=O)OC(C)(C)C)CC3)CC2)cc1,?,4%,?,?,20µM*,?
CC(C)(C)OC(=O)N1CCC(c2c(C(=O)NCCN3CCC(Cc4ccccc4)CC3)cnn2-c2ccc(F)cc2)CC1,?,?,?,?,25µM*,?
Cc1cc(Nc2ccc(Cl)cc2C)nc(-n2nc(C)cc2C)n1,7µM*,-13%,-9%,5.6µM*,-7%,0%
CC(Nc1oc(-c2ccc(COc3ccccc3)o2)nc1C#N)c1ccccc1 (configuration not stated),?,-9%,?,-8%,?,15µM*
CN(C)CCN1C(=O)c2cccc3cc(N)cc(c23)C1=O,·,·,11%,·,·,·
CCOc1ccc(-c2cccc(NS(=O)(=O)c3ccc(C)s3)c2)nn1,-3%,-1%,3%,-1%,-3%,0%
Cc1cn2cc(C(=O)N(C)CCO)cc(N[C@@H]3CCOc4cccc(C)c43)c2n1,·,·,3%,·,·,·

# Compound activity as filed in PubChem BioAssay.
